Test results taken from PubChem BioAssay (EPA / NIEHS).
Activity calls are given as the source filed them. The calls were made as follows: active = hit-call score of the fitted dose curve at least 0.9, where 1 is the maximum; inactive = score below 0.9.

What follows are compounds tested on Ezrin (EZR), EZR (gene 7430) (assay: LTEA_HepaRG_EZR: Life Technologies and Expression Analysis (LTEA) Assay for Ezrin (EZR) using HepaRG (AID 2283491)). Conditions: mRNA level, 48 h; actives raise or lower the signal.
Description: It is a marker of Cellular remodeling.Data from the assay component LTEA_HepaRG_EZR was analyzed into 1 endpoint. This assay endpoint, LTEA_HepaRG_EZR, was analyzed with bidirectional fitting relative to DMSO as the negative control and baseline of activity. Using a type of inducible reporter, measures of mRNA induction for gain or loss-of-signal activity can be used to understand regulation of transcription factor activity. To generalize the intended target to other relatable targets, this assay endpoint is annotated to the membrane protein intended target family, where the subfamily is Cellular remodeling.
A total of 1060 chemcials from the ToxCast library were tested in eight-point concentration-response experiments. Cell culture and cytotoxicity assays were conducted at Thermo Fisher Scientific's Custom Services facility (Madison, WI). A single lot of human HepaRG cells (Thermo Fisher Scientific, Frederick, MD) was used for the cell culture experiments. 96-well format collagen type I coated plates of human HepaRG cells were prepared using established methods. Briefly, cryopreserved HepaRG cells were thawed, plated at a density of approximately 100,000 cells/well in HepaRG Thaw, Plate, and General Purpose media (HPRG770, Thermo Fisher Scientific), and incubated for 48 hours. 0.5% DMSO was selected as vehicle control to balance the requisite need of DMSO in HepaRG cultures to maintain differentiation (for example, baseline metabolism, proportions of hepatocytes vs. cholangiocytes), while enabling further hepatic receptor pathway activation (for example, PXR and CAR) in response to chemical exposure. 48 hours after plating, the culture medium was replaced with HepaRG Serum-Free Incudtion Media. Cells were exposed to each test chemical in duplicate and maintained in CO2 incubators for another 48 hours. Chemical plates were thawed to room temperature and 200x concentrations of treatment groups were prepared. 8-point conentration-reponse curves were made with the highest exposure at 100 uM, followed by half-log dilutions, all in 0.5% DMSO. Each test plate contained variouse controls, induction positive controls (1mM phenobarbital), cytotoxicity positive controls ([…] aflatoxin B1), vehicle controls (0.5% DMSO), and total lysis controls (0.5% DMSO). Cell morphology images were taken using an Essen IncuCyte FLR automated microscope, with six 96-well plates imaged in about 24 minutes. Images were captured and exported and JPEG files. Spent culture media was transfered to black-well plates for the LDH assay, and remaining media was sorted at -80 C for later use. Cells were treated with RLT buffer and frozen until shipped for gene expression analysis. Total RNA was isolated from the cell suspension in 75 uL of Buffer RLT (Qiagen, Germantown, MD 20874) by Quintiles/Expression Analysis (Durham, NC) using a custom isolation procedure. Total RNA from each plate well was transferred to a preamplification plate. Fluidigm's 96.96 Dynamic ArrayTM (Fluidigm, Amsterdam, the Netherlands) technology was used for gene expression analyses by quantitative reverse transcription polymerase chain reaction (qRT-PCR, performed by Quintiles/Expression Analysis, Durham, NC)89. Standard TaqManTM Assays (Applied Biosystems/ThermoFisher Scientific, Foster City, CA) were used to assess the expression of 93 genes selected based on their selectivity and sensitivity to important hepatic receptors known to be modulated by environmental chemicals; importance in human hepatocyte functionality; and hepatotoxicity. Three "housekeeping" endogenous control genes were also included and used for normalization: actin beta (ACTB), Glyceraldehyde 3 phosphate dehydrogenase (GAPDH) and RNA Polymerase II Subunit A (POLR2A). qRT-PCR was conducted according to the manufacturer's protocol.

Row | SMILES | AC50 | outcome
1 | CN1CCN(c2ccccc2/C=C2\SCCN(c3ccc(Cl)c(Cl)c3)C2=O)CC1 | 50 µM (active) | –
2 | OC1CCC(C2CCCCC2)CC1 (stereo not given) | – | inactive
3 | CCC(=C(c1ccc(O)cc1)c1ccc(OCCN(C)C)cc1)c1ccccc1 | – | inactive
4 | O=[N+]([O-])c1ccc(O)cc1 | – | inactive
5 | CCCCOCCO | – | inactive
6 | CCCCC(CC)COC(=O)CCCCC(=O)OCc1ccccc1 (stereo not given) | – | inactive
7 | CCC(C)(C)C1CCC(O)CC1 (stereo not given) | – | inactive
8 | Nc1cccc2c(N)cccc12 | – | inactive
9 | CC[C@H](C)[C@@H](C(=O)O)n1sc2ccccc2c1=O | – | inactive
10 | CCCOC(=O)c1ccc(O)cc1 | – | inactive
11 | CC(=O)NC1(c2cccc(F)c2)CCN(CC[C@@]2(c3ccc(Cl)c(Cl)c3)CN(c3ccccc3)C(=O)CO2)CC1 | 41.5 µM (active) | –
12 | Cc1oc(-c2ccccc2)nc1CCOc1ccc(C[C@H](Nc2ccccc2C(=O)c2ccccc2)C(=O)O)cc1 | 70 µM (active) | –
13 | CC(C)(C)c1ccc(O)c(C(C)(C)C)c1 | – | inactive
14 | OC1CCCCC1 | – | inactive
15 | CCCCCCCCCCCCN1CCCC1=O | – | inactive
16 | CCOC(=O)CC(O)(CC(=O)OCC)C(=O)OCC | – | inactive
17 | COCC(C)OCC(C)O (stereo not given) | – | inactive
18 | CC#C[C@]1(O)CC[C@H]2[C@@H]3CCC4=CC(=O)CCC4=C3[C@@H](c3ccc(N(C)C)cc3)C[C@@]21C | 50 µM (active) | –
19 | CCCCCCCCC(=O)O | – | inactive
20 | OCCC(F)(F)C(F)(F)C(F)(F)C(F)(F)C(F)(F)C(F)(F)C(F)(F)C(F)(F)F | – | inactive

Row | SMILES | AC50 | outcome
21 | CC(=O)CC(C)(C)O | – | inactive
22 | C#C[C@]1(O)CC[C@H]2[C@@H]3CCC4=CC(=O)CC[C@@H]4[C@H]3CC[C@@]21C | – | inactive
23 | CCCOc1sc(C(=O)N2CCC(c3cc(CN)ccc3F)CC2)c(C)c1Br | – | inactive
24 | CC(C)CCCCCCOC(=O)CCCCC(=O)OCCCCCCC(C)C | – | inactive
25 | C[C@@H]1C[C@H]2[C@@H]3CCC4=CC(=O)C=C[C@]4(C)[C@@]3(F)[C@@H](O)C[C@]2(C)[C@@]1(O)C(=O)COP(=O)(O)O | – | inactive
26 | COC(=O)CCCCC(=O)OC | – | inactive
27 | OCCC(F)(F)C(F)(F)C(F)(F)C(F)(F)C(F)(F)C(F)(F)F | – | inactive
28 | c1ccc2cc3c(ccc4ccccc43)cc2c1 | – | inactive
29 | ClC1=C(Cl)C(Cl)(Cl)C(Cl)=C1Cl | – | inactive
30 | COc1ccc([N+](=O)[O-])cc1N | – | inactive
31 | CC(C)(C)c1cccc(C(C)(C)C)c1O | – | inactive
32 | CCCCCCCCCCCCCCCS(=O)(=O)Oc1ccccc1 | – | inactive
33 | CC[C@H](c1ccc(O)cc1)[C@@H](CC)c1ccc(O)cc1 | 88.4 µM (active) | –
34 | CCCCCCCCCCCCc1ccccc1S(=O)(=O)O | – | inactive
35 | Cc1cc(CCN2CCN(c3nsc4ccccc34)CC2)cc2c1NC(=O)CC2(C)C | 9.92 µM (active) | –
36 | O=c1c(-c2ccc(O)cc2)coc2cc(O)ccc12 | – | inactive
37 | CCCCCCCCOC(=O)CCCCCCCCC(=O)OCCCCCCCC | – | inactive
38 | c1ccc2c(c1)ccc1ccccc12 | – | inactive
39 | NC(=O)N1C(=O)C(C(=O)c2cc(Cl)cs2)c2cc(F)c(Cl)cc21 (stereo not given) | – | inactive
40 | O=C(O)Cc1cc(I)c(Oc2cc(I)c(O)c(I)c2)c(I)c1 | – | inactive
